Assay results published in PubChem BioAssay (NCI).
The panel holds about 83,000 compounds, 20% with a hit somewhere; the sample as a whole holds those more often.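 Values shown are percent growth following 48 h exposure of cells in 96-well plates to a single concentration of compound; below 10 was considered active.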 A number with no mark means an inactive call. Calls of active or inactive are those of the source.

Tests used:
Test in all cases: NCI-60 one-dose screen, 48 h (100 = growth as untreated, 0 = no growth, -100 = all killed)
Conditions in all cases: 10 µM unless noted
NCI-H23 lung = system: NCI-H23 lung
NCI-H226 lung = system: NCI-H226 lung
NCI-H322M lung = system: NCI-H322M lung
HOP-62 NSCLC = system: HOP-62 NSCLC
NCI-H460 lung = system: NCI-H460 lung
HOP-92 NSCLC = system: HOP-92 NSCLC
NCI-H522 lung = system: NCI-H522 lung
A549/ATCC NSCLC = system: A549/ATCC NSCLC
786-0 renal = system: 786-0 renal
COLO 205 colon = system: COLO 205 colon
DU-145 prostate = system: DU-145 prostate
K-562 leukemia = system: K-562 leukemia
MALME-3M melanoma = system: MALME-3M melanoma
MDA-MB-231 breast = system: MDA-MB-231 breast
RXF 393 renal = system: RXF 393 renal
SF-268 CNS = system: SF-268 CNS
SF-295 CNS = system: SF-295 CNS
SF-539 CNS = system: SF-539 CNS
UACC-257 melanoma = system: UACC-257 melanoma
M14 melanoma = system: M14 melanoma

| SMILES | growth (NCI-H23 lung) [%] | growth (NCI-H226 lung) [%] | growth (NCI-H322M lung) [%] | growth (HOP-62 NSCLC) [%] | growth (NCI-H460 lung) | growth (HOP-92 NSCLC) | growth (NCI-H522 lung) | growth (A549/ATCC NSCLC) [%] | growth (786-0 renal) [%] | growth (COLO 205 colon) | growth (DU-145 prostate) [%] | growth (K-562 leukemia) | growth (MALME-3M melanoma) | growth (MDA-MB-231 breast) [%] | growth (RXF 393 renal) | growth (SF-268 CNS) [%] | growth (SF-295 CNS) | growth (SF-539 CNS) | growth (UACC-257 melanoma) [%] | growth (M14 melanoma) |
| --- | --- | --- | --- | --- | --- | --- | --- | --- | --- | --- | --- | --- | --- | --- | --- | --- | --- | --- | --- | --- |
| CCOC(=O)C#Cc1c(C(=O)OCC)nnn1Cc1ccc([N+](=O)[O-])cc1 | 86.2 | 70.4 | 100 | 113 | 98.7% | 40.6% | -33.4% (active) | 96.1 | 65.6 | -22.2% (active) | 10.4 | 4.56% (active) | 53.8% | 83.1 | -58.4% (active) | 87.4 | 99.8% | 47.3% | 42 | 43.8% |
| O=C(CSc1oc(-c2ccccc2)nc1S(=O)(=O)c1ccccc1)Nc1ccc(F)cc1 | 78.6 | 87 | 76.9 | 86.1 | 93.5% | 2.48% (active) | 72.2% | 76.9 | 59.1 | 101% | 110 | 75.4% | 56.4% | 75.6 | 90.5% | 85.7 | 73.4% | 65.6% | 92.5 | 90.2% |
| COc1cc(/C=C/C(=O)c2ccc(F)cc2)ccc1OCCCCOc1ccc(/C=C/C(=O)c2c(C)nc3ccccc3c2C)cc1OC | 74.9 | 69.4 | 103 | 90.2 | 104% | 84.5% | 59.1% | 76.9 | 86.7 | 119% | 157 | 62.2% | 105% | 91.5 | -10.5% (active) | 127 | 98.8% | 138% | 70.3 | 103% |
| Cc1cc(N2CCN(CC(=O)Nc3ccc4c(ccn4C)c3)CC2)nc(N2CCCCCC2)n1 | 99.9 | 97.9 | 92.9 | 80.2 | 101% | 60.5% | 73.3% | 85.3 | 93.8 | 81.1% | 94.2 | 65.6% | 93.6% | 101 | 86.2% | 102 | 98.9% | 110% | 91.9 | 98.7% |
| Cc1nc2sc(C(=O)Nc3cccc(Br)c3)c(N)c2cc1C(O)c1ccccc1 (stereo not given) | 25.1 | 61.7 | 61 | 47.5 | 4.9% (active) | 76.3% | 9.66% (active) | 20.4 | 36.2 | 16.6% | 23.8 | 7.97% (active) | 55% | 24.2 | 28.2% | 42.4 | 40.2% | 6.22% (active) | 38.8 | 16.7% |
| CCN(CC)CCn1c2ccc(OC)cc2c2sc3cc(OC)ccc3c(=O)c21 | 23.1 | 71.4 | 29.8 | 38.1 | 9.41% (active) | 41.7% | 48.1% | 19.1 | 11.1 | 18.6% | 44.9 | 4.61% (active) | -27% (active) | 40.5 | 12.7% | 38.5 | 18.9% | 22.7% | 41.3 | -77.9% (active) |
| C=CCOC(=O)Nc1cccn([C@H](Cc2ccccc2)C(=O)NCCC(C)C)c1=O | 89.7 | 82 | 103 | 104 | 105% | 87.5% | 99.5% | 97.9 | 112 | 110% | 110 | 110% | 103% | 101 | 110% | 106 | 94.5% | 109% | 102 | 121% |
| Cc1ccc(CNc2ccc3nc(CCC4CCCCC4)[nH]c3c2)cc1 | 30.6 | 43.2 | 92.3 | 73 | 58.4% | 0.719% (active) | 9.99% (active) | 63.3 | 52.2 | -30% (active) | 71.8 | 5.06% (active) | 22.4% | 53.1 | 36.2% | 71.2 | 61.1% | 64.6% | 66.8 | 37.4% |
| COc1cc2c(c(OC)c1OC)CCC(c1cccc(C(=O)Nc3ccc(C#N)cc3)c1)O2 (stereo not given) | 40.6 | 33 | 77.4 | 72.1 | 56.5% | 52.3% | 38.4% | 50.9 | 80.6 | 84.8% | 66.5 | 20.4% | 58.2% | 49.4 | 78.8% | 80.1 | 42.5% | 68.8% | 44.5 | 37.7% |
| O=C1Nc2ccc(C(=O)O)cc2/C1=N/c1nnc(Sc2ccccc2)s1 | 104 | 98.5 | 116 | 95 | 107% | 102% | 94.3% | 99.9 | 102 | 124% | 110 | 96.2% | 113% | 106 | 117% | 96.4 | 102% | 96.8% | 107 | 104% |
| Cc1ccc(C)n1-c1ccccc1-n1c(C)ccc1C | 107 | 97.8 | 99.9 | 112 | 105% | 92.4% | 96.5% | 101 | 101 | 114% | 111 | 101% | 120% | 90.8 | 109% | 98.6 | 92.9% | 104% | 103 | 112% |
| Cn1c(=O)c2nc(/C=C/c3ccccc3)c(=O)[nH]c2n(C)c1=S | 100 | 101 | 99.7 | 100 | 103% | 98.1% | 102% | 107 | 99.8 | 121% | 113 | 105% | 105% | 105 | 118% | 105 | 99.8% | 104% | 112 | 103% |
| COc1ccc(Nc2nnc(-c3ccc(OC)c(OC)c3)o2)cc1 | 74.1 | 85.3 | 87.4 | 84.9 | 100% | 66.4% | 62.8% | 83.9 | 91.9 | 99.5% | 90.9 | 80.2% | 106% | 55.7 | 102% | 80.8 | 101% | 92.1% | 102 | 100% |
| N#CC1=C(N)Oc2c(ccc3ccccc23)C1c1ccccc1 (stereo not given) | 25.7 | 61.6 | 55.6 | 12.8 | 6.31% (active) | 38.2% | -15.8% (active) | 10.8 | 13.5 | -49.8% (active) | 13.4 | 9.05% (active) | 46.5% | 28.3 | 68.5% | 19.2 | 8.94% (active) | -3.42% (active) | 37.5 | 3.13% (active) |
| COc1ccc(C/C(C)=C(\c2ccc(Cl)cc2)c2ccc(OCCN3CCCCC3)cc2)cc1 | 91.9 | 86.5 | 96.7 | 102 | 101% | 87.9% | 87.3% | 98.1 | 93.8 | 95.3% | 110 | 67.3% | 106% | 93.3 | 85.1% | 99.6 | 101% | 93.6% | 104 | 93.3% |
